Molecules are shown by their SMILES. Results filed as inconclusive are left out. Activity calls are given as the source filed them. Rule for the calls: active = hit-call score of the fitted dose curve at least 0.9, where 1 is the maximum; inconclusive = response in the unintended direction; inactive = score below 0.9.

Chain of human Akt3 (PKBgamma) AGC Kinase, AKT3 (gene 10000) (Q9Y243 whole entry, looked up): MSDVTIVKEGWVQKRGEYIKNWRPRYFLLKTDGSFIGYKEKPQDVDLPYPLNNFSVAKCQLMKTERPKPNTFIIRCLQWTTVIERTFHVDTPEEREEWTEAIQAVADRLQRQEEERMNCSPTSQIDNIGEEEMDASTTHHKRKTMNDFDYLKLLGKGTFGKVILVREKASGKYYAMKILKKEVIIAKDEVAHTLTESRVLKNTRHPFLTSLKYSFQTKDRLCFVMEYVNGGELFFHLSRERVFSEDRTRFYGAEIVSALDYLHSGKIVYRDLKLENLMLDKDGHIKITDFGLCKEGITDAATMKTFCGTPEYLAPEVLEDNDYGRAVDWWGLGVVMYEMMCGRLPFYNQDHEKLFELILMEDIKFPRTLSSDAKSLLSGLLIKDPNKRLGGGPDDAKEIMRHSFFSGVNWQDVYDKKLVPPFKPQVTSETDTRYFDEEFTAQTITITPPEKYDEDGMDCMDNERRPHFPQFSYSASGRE

This test concerns the target human Akt3 (PKBgamma) AGC Kinase, AKT3 (gene 10000) (UniProt Q9Y243). Kind of test: ERF_FR_ENZ_hAKT3: Eurofins (ERF) Enzymatic Radiometric [Km ATP] KinaseProfiler LeadHunter Assay for human Akt3 (PKBgamma) AGC Kinase. The procedure:
ERF_FR_ENZ_hAKT3 is a biochemical, single-readout assay that uses extracted gene-proteins in a cell-free assay. Measurements were taken 0.5 hour after chemical dosing in a 96-well plate. See Akt3 (PKBgamma) Human AGC Kinase Enzymatic LANCE Assay [Km ATP], Cerep.ERF_FR_ENZ_hAKT3 is an assay component calculated from the ERF_FR_ENZ_hAKT3 assay. It is designed to measure enzyme activity using a type of enzyme reporter as detected by fluorescence intensity with LANCE technology.Data from the assay component ERF_FR_ENZ_hAKT3 was analyzed at the assay endpoint, ERF_FR_ENZ_hAKT3, in the positive analysis fitting direction relative to DMSO as the negative control and baseline of activity. Using a type of enzyme reporter, loss-of-signal activity can be used to understand changes in enzymatic activity as they relate to gene AKT3. To generalize the intended target to other relatable targets, this assay endpoint is annotated to the kinase intended target family, where the subfamily is serine/threonine kinase.
PKBb (h) is incubated with 8 mM MOPS pH 7.0, 0.2 mM EDTA, 30 uM […], 10 mM MgAcetate and [g- 33P]-ATP (specific activity and concentration as required). The reaction is initiated by the addition of the Mg/ATP mix. After incubation for 40 minutes at room temperature, the reaction is stopped by the addition of phosphoric acid to a concentration of 0.5%. […]
For the compound `COc1cc(CCC(=O)CC(=O)CCc2ccc(O)c(OC)c2)ccc1O`, the outcome was inactive.

Turning to `O=C(/C=C/c1ccc(O)cc1)CC(=O)/C=C/c1ccc(O)cc1`, the call was inactive.

Values taken from PubChem BioAssay AID2284061 (EPA ToxCast).
